Parameters in all cases: scale not given: direction of the effect not stated beside the values
Experiment [1] addresses Protein translocase subunit SecA (Escherichia coli (strain K12)) (UniProt P10408). Description: Assay to Identify E. coli SecA ATPase Inhibitors. Format: functional. The conditions noted are these: 30 µM.
The target of experiment [2] is T1, Ubiquitin-activating enzyme e1, putative (Leishmania donovani (strain BPK282A1)) (UniProt E9BSI1).
T1 sequence (whole entry): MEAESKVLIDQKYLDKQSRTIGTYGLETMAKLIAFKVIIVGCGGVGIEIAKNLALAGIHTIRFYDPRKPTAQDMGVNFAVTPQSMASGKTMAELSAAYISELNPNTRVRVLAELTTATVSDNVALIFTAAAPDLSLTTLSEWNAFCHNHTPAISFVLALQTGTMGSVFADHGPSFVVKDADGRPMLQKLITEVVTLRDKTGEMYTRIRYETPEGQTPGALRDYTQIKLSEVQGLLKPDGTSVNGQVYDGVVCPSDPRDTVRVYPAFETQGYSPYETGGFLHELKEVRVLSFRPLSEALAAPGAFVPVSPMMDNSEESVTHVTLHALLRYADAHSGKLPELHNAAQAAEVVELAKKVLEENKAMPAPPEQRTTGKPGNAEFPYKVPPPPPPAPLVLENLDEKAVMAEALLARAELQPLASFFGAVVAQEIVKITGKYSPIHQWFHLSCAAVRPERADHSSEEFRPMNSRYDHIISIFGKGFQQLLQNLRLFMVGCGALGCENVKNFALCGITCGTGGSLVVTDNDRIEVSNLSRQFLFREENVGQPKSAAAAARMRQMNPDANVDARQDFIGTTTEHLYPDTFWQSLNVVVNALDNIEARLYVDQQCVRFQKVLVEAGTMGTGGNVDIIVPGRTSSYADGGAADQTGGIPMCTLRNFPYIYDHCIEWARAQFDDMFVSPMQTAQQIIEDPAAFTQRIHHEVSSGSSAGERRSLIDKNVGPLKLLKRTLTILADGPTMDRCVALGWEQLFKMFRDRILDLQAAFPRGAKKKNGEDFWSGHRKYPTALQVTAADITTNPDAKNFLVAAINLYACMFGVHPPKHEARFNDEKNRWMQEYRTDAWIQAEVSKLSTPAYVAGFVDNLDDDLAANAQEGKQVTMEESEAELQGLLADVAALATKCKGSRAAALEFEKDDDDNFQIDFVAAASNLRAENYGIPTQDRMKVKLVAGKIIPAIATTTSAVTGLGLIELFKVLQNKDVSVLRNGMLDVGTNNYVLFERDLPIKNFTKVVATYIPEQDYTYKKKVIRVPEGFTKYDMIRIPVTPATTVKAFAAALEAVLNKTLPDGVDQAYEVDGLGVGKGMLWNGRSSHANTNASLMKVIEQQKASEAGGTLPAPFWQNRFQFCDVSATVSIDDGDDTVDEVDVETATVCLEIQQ
Description: Leishmania donovani Ubiquitin Activating Enzyme (LdE1). Format: functional. Conditions: 30 µM.

The target in experiment [3] is Sialic acid-binding Ig-like lectin 9 (Homo sapiens) (UniProt Q9Y336). Description: Hs-Siglec9 ALPHAscreen SOP 20170721. The conditions noted are these: 10 µM.
The next experiment has as its system Trypanosoma cruzi. Description: Trypanosoma cruzi phosphomannomutase and mannose-1-phosphate guanylyltransferase assay. Format: functional. Conditions: 10 µM.
Experiment [4] deals with T2, Arginase-2, mitochondrial (Homo sapiens) (UniProt P78540).
T2 sequence (whole entry): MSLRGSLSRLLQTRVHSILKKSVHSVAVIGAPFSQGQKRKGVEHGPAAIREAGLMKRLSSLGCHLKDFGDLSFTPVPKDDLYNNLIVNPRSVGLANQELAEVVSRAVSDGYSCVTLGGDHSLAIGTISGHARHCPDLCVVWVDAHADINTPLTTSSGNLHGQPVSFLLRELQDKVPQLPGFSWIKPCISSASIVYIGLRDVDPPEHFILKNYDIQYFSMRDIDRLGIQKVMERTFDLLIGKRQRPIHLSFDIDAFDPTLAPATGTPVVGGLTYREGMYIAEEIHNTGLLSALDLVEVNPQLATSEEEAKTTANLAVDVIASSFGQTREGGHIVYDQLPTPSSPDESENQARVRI
Kind of experiment: in vitro enzyme assay to detect the production of urea directly proportional to the activity of Arginase II. Note: in the data most compounds retested in dose-response had high values. The conditions noted are these: 33.3 µM. Format: functional.

Experiment [5] has as its target T3, Proteasome subunit beta (Trypanosoma cruzi) (UniProt O96673).
T3 sequence (whole entry): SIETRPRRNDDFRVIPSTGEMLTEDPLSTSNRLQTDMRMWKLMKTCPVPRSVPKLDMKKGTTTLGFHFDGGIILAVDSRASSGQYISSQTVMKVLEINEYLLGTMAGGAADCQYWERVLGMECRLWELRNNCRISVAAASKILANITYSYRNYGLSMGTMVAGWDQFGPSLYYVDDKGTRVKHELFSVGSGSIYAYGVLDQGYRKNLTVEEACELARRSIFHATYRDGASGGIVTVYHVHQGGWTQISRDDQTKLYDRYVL
Description: Trypanosoma cruzi proteasome chymotrypsin-like activity (TcProtChymo) assay. Note: in the data most compounds retested in dose-response had high values. Format: functional. Conditions: 9.37 µM.

Another experiment is filed under the species Homo sapiens. Kind of experiment: To identify inhibition of the IFN signalling (Jak-Stat) pathway via expression of an eGFP reporter gene under the control of an IFN-stimulated response element (ISRE) containing MxA promoter. The conditions noted are these: 30 µM. Format: functional. On the technique in general: In a reporter assay the amount or activity of a reporter protein is the signal.

Experiment [6] has as its target T4, Tyrosyl-tRNA synthetase, putative (Trypanosoma cruzi (strain CL Brener)) (UniProt Q4DSP6).
T4 sequence (whole entry): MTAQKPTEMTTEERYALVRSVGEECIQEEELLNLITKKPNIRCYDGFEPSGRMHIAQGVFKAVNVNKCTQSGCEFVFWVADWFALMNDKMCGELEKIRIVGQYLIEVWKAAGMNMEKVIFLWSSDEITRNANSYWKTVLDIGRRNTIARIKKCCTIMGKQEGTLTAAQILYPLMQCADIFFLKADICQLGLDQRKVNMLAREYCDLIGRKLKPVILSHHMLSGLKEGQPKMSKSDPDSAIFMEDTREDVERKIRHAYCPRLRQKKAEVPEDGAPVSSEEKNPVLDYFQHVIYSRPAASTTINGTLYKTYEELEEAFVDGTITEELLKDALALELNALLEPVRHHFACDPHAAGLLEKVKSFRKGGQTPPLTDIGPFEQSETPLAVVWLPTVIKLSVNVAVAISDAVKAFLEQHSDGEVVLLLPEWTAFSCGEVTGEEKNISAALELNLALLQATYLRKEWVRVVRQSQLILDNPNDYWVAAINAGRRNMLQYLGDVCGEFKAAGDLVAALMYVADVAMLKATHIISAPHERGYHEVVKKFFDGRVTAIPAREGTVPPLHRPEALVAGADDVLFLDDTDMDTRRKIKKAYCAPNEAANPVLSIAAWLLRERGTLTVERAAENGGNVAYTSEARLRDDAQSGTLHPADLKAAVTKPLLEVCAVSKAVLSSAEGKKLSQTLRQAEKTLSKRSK
Description: Trypanosoma cruzi tyrosyl tRNA synthetase (TcYRS) _High Tyrosine SOP. Note: in the data most compounds retested in dose-response had high values. Format: functional. The conditions noted are these: 30 µM.

Experiment [7] addresses T4, Tyrosyl-tRNA synthetase, putative (Trypanosoma cruzi (strain CL Brener)). Description: Trypanosoma cruzi tyrosyl tRNA synthetase (TcYRS) SOP. Format: functional. The conditions noted are these: 30 µM.
The target of experiment [8] is Chromo domain-containing protein 1 (Saccharomyces cerevisiae (strain ATCC 204508 / S288c) (Baker's yeast)) (UniProt P32657). Description: ScCHD-1 Enzyme Inhibition Assay. Note: in the data most compounds retested in dose-response had high values. Format: functional. The conditions noted are these: 30 µM.

The source of these data is ChEMBL document CHEMBL3988442, “University of Dundee, Small-Polar-MMV Screening Library” (2021).

For part of these data: Potency and affinity values are given separately.

Chain of Chromo domain-containing protein 1 (Saccharomyces cerevisiae (strain ATCC 204508 / S288c) (Baker's yeast)) (P32657 whole entry, the tested form may be a part): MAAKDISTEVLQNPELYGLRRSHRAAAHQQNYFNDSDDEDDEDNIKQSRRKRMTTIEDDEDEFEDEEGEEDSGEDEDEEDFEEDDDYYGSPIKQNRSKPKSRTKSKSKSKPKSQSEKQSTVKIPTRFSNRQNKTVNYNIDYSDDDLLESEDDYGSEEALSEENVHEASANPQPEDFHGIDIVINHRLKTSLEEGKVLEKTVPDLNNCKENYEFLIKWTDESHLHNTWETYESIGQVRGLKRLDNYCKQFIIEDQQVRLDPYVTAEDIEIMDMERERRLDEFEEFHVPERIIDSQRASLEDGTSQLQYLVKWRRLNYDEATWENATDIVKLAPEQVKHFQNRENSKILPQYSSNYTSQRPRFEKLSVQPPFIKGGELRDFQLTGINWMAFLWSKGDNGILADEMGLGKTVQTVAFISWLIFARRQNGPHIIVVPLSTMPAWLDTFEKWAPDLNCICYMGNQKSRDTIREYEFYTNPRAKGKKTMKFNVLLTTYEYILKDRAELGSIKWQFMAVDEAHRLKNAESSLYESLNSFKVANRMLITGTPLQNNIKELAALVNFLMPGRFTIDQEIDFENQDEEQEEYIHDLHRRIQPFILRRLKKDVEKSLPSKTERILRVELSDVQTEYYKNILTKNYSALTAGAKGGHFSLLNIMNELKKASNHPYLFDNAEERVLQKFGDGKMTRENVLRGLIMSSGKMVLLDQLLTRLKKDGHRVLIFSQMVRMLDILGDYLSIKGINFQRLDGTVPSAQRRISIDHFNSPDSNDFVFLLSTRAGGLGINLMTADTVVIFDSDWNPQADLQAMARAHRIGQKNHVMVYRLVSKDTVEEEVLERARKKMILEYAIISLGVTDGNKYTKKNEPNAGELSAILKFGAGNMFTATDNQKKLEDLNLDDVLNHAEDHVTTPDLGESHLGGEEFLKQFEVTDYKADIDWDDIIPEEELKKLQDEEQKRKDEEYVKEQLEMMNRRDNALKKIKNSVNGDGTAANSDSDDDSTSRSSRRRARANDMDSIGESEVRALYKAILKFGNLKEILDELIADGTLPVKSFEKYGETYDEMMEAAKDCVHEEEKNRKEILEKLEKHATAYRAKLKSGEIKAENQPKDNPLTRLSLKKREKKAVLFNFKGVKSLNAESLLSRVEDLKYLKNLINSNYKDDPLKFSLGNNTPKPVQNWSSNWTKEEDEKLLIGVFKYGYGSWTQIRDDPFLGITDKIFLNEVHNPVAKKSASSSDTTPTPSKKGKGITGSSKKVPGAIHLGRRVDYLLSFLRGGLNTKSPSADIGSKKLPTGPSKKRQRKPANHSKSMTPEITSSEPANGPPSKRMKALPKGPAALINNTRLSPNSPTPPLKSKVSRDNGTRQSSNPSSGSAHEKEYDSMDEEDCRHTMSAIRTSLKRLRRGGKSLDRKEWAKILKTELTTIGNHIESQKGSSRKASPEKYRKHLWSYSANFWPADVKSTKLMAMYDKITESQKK
Chain of Protein translocase subunit SecA (Escherichia coli (strain K12)) (P10408 whole entry): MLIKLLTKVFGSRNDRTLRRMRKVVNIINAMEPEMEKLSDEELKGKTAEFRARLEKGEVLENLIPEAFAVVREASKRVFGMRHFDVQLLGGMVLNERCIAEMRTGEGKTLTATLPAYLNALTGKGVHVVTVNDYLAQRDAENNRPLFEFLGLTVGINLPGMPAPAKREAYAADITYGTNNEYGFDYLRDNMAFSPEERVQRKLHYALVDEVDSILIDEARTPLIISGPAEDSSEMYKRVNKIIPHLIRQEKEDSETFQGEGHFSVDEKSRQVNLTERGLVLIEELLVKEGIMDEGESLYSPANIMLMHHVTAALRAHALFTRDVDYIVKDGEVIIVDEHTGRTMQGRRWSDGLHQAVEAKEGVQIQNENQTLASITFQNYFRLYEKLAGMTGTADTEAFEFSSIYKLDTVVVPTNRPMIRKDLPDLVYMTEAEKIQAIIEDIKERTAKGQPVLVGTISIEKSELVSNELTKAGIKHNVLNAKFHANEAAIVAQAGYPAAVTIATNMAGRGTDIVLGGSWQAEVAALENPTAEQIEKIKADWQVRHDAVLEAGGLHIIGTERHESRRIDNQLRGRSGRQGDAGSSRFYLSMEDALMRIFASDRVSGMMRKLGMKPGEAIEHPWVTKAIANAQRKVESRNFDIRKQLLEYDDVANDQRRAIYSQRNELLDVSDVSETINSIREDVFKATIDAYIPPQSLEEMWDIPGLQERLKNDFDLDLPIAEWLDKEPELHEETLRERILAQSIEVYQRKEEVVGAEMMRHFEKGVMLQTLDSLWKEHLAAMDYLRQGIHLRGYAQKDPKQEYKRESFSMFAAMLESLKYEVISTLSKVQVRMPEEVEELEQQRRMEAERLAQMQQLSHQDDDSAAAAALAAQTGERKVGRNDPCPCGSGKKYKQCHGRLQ
Chain of Sialic acid-binding Ig-like lectin 9 (Homo sapiens) (Q9Y336 whole entry): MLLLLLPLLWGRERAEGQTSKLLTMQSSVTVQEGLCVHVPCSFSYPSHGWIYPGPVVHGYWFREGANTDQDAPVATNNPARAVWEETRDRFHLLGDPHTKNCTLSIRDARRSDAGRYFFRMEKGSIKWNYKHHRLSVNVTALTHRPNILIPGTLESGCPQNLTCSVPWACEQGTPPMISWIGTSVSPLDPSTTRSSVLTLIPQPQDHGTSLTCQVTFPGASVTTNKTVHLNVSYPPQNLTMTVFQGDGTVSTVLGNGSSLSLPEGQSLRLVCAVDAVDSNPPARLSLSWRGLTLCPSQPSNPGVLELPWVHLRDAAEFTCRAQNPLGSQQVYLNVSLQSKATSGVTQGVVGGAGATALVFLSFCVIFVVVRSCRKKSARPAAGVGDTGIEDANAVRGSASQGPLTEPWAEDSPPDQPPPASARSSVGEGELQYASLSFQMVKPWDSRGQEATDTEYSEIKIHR

Regarding `Cc1cc(C(=O)NCc2ccc(N3CCCC(C(N)=O)C3)cc2)no1` (stereo not given), the Percent Effect was -3.67% in [1]; 10.7% in [2]; 2.55% in experiment [3]; 3.01% in the experiment on Trypanosoma cruzi; 4.88% in [4]; 11.1% in experiment [5]. Further, the Percent Effect in the experiment listed under Homo sapiens is 3.86%; in experiment [6], 2.63%; in experiment [7], 5.13%; in experiment [8], -7.24%.
As to `OC(CNCCn1cccn1)c1ccc(F)c(F)c1` (stereo not given), the Percent Effect in [1] was 1.48%; in experiment [2], 16%; in experiment [3], -2.24%; with Trypanosoma cruzi it was 2.81%; in experiment [4] it was 1.33%; in [5] it was 19.8%. Further, the Percent Effect was 18.7% in the experiment listed under Homo sapiens, 4.74% in experiment [6], 12.8% in experiment [7] and -8.38% in experiment [8].
Turning to `COCC(=O)N1CCC(c2nccnc2Oc2cccnc2C)CC1`, the Percent Effect in experiment [1] is 0.43%; in experiment [2], 14.7%; in experiment [3] it was -6.2%; in the experiment with Trypanosoma cruzi it was -3.35%; in experiment [4] it was 4.87%; in experiment [5], 15.6%. Also, the Percent Effect was -0.132% in the experiment filed under Homo sapiens, 0% in experiment [6], 7.5% in experiment [7] and -22.1% in [8].
Consider `c1cnn(Cc2nnc3n2CCCN(CC2CCOCC2)C3)c1`, for which the Percent Effect in [1] is -8.53%; in [2], 1.3%; in experiment [3] it was -2.75%; in the experiment on Trypanosoma cruzi, -3.02%; in experiment [4] it was -2.83%; in experiment [5] it was 3.62%. Besides, the Percent Effect in the experiment listed under Homo sapiens is 1.85%; in experiment [6] it was -0.526%; in experiment [7], 5.13%; in [8] it was 2.31%.
As to `CC(C)n1[nH]c(=O)c2c1NC(=O)CC2c1cccc(OC(F)F)c1` (stereo not given), the Percent Effect in experiment [1] is -3.01%; in experiment [2], 2.7%; in experiment [3], -4.26%; in the experiment on Trypanosoma cruzi, -8.63%; in [4] it was -1.75%; in experiment [5], 16.1%. Further, the Percent Effect is 27.6% in the experiment filed under Homo sapiens, 1.6% in experiment [6], 2.44% in experiment [7] and -5.54% in experiment [8].
Consider `O=C1NCCN(CC2CC2)C12CCN(Cc1ccc3c(c1)OCO3)CC2`, for which the Percent Effect in [1] is -1.54%; in experiment [2], 19.5%; in [3] it was 3.24%; in the experiment with Trypanosoma cruzi, -8.47%; in experiment [4] it was 6.07%; in experiment [5] it was 16.9%. For the same compound, the Percent Effect was 30.6% in the experiment filed under Homo sapiens, 4.74% in [6], -7.69% in experiment [7] and -3.74% in experiment [8].
For `CC(NC(=O)N1CCN(c2ccc(Cl)cc2)CC1)C(=O)N1CCSCC1` (stereo not given), the Percent Effect in experiment [1] is -6.05%; in experiment [2], 8.11%; in experiment [3], 0.915%; in the experiment on Trypanosoma cruzi it was -2.04%; in [4], 0.35%; in experiment [5], 17.8%. Also, the Percent Effect in the experiment filed under Homo sapiens was 13.2%; in experiment [6] it was 5.85%; in [7], 12.2%; in experiment [8], -1.19%.
On to `c1ccc(-c2nc(CN3CCOC(Cn4cccn4)C3)no2)cc1` (stereo not given), for which the Percent Effect in experiment [1] is -2.84%; in [2] it was 2.67%; in experiment [3], -2.67%; in the experiment with Trypanosoma cruzi, -3.01%; in [4] it was 4.43%; in experiment [5], 7.38%. For the same compound, the Percent Effect in the experiment listed under Homo sapiens was 4.88%; in experiment [6], 5.79%; in experiment [7] it was 12.8%; in experiment [8], -6.08%.
`CCOc1cc(CNC(=O)N2CCC(Cc3cnn(C)c3)C2)ccn1` (stereo not given): the Percent Effect in experiment [1] was -2.64%; in experiment [2], -2.56%; in experiment [3] it was 1.57%; with Trypanosoma cruzi, 9.11%; in [4], 0.82%; in [5], 2.13%. Besides, the Percent Effect in the experiment listed under Homo sapiens was 4.43%; in experiment [6] it was 3.35%; in [7], 6.02%; in [8], -0.605%.
